Reference: PubChem BioAssay AID588489 (Sanford-Burnham Center for Chemical Genomics, 2011)
The campaign covered roughly 360,000 compounds. About 1,300 (0.36%) were called active. Cut-off read from the data, not from the text of the source: active = inhibition above about 35% (passing the limit was not always enough); inactive = the rest. For the sample, actives were picked, then their nearest neighbours and some compounds at random.

Biological target: Polyadenylate-binding protein 1 (Homo sapiens) (UniProt P11940)
Sequence (P11940 whole entry, looked up): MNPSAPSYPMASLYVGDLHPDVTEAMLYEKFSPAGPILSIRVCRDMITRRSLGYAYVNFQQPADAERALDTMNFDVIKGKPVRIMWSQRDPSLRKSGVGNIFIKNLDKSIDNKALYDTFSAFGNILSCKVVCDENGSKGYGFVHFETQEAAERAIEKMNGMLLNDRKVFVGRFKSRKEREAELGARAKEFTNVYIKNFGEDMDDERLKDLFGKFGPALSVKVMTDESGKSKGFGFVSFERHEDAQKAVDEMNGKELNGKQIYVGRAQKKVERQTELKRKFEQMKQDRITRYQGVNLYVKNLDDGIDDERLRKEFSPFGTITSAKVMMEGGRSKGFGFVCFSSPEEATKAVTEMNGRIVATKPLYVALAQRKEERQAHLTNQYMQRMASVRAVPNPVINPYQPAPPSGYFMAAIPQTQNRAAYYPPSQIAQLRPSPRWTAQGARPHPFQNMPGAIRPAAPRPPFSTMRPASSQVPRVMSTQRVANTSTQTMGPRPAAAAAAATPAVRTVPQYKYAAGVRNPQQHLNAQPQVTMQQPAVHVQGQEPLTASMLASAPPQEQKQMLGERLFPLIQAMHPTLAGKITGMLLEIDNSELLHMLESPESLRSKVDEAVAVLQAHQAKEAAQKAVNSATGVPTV
Assay: inhibitors of PABP1 MLLE–PAM2 peptide binding, primary screen, biochemical, fluorescence polarization, FITC-PAM2, GST-MLLE (AID 588489);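 note: plate controls were DMSO wells with GST-MLLE for no effect and wells lacking GST-MLLE protein for full effect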
Conditions: at 20 µM, active compounds read high

Structure (SMILES)	inhibition
CC(=O)Nc1cc(-c2ccc(N3CCN(C)CC3)cc2)cn2c(-c3ccc(F)cc3)cnc12	-30.8% (inactive)
COc1ccc(OC)c(C2N(c3ccccn3)C(=O)C3CCCN32)c1 (stereo not drawn)	-4.22% (inactive)
COc1ccc(S(=O)(=O)N2CCSCC2)cc1	2.01% (inactive)
CC(C)c1cc(C(=O)N/N=C/c2ccoc2)c(O)c(C(C)C)c1	-7.21% (inactive)
O=C(NC(=S)Nc1ncccn1)c1ccccc1Br	42.1% (active)
O=C(c1ccc(Cn2cc([N+](=O)[O-])cn2)o1)N1CCCC1	-7% (inactive)
NS(=O)(=O)c1ccc(NC(=S)Nc2ccc(Br)c(Cl)c2)cc1	33.2% (inactive)
CCOC(=O)C1CCCN(S(=O)(=O)c2ccc3c(c2)C(C)(C)C(=O)N3C)C1 (stereo not drawn)	0.52% (inactive)
CC1=C(C(=O)Nc2ccc(Cl)cc2)C(c2ccco2)NC(=O)N1 (stereo not drawn)	-4.08% (inactive)
Cc1cccc(NC(=O)NC(=S)NC(=O)c2ccccc2)c1	41.9% (active)
CCOC(=O)c1c(NC(=O)C(C)Sc2c[nH]c3ccccc23)sc2c1CCC2 (stereo not drawn)	2.56% (inactive)
Cc1ccccc1NC(=O)CSC1=NCCN1	16% (inactive)
O=C1CCCC(O)=C1N=Nc1ccc(S(=O)(=O)N2CCOCC2)cc1	8.62% (inactive)
C=CCn1c(SCC(=O)NCc2ccccc2)nnc1-c1cc(Br)ccc1O	-75.9% (inactive)
CC1COc2ccccc2N1C(=O)c1ccc(F)cc1 (stereo not drawn)	-13.6% (inactive)
N#Cc1ccc(C2=CC(=O)C[C@H](c3ccc(Cl)cc3)C2)cc1	6.39% (inactive)
CC12CCC(C(=O)N3CCN(c4ncccn4)CC3)(c3nc4ccccc4nc31)C2(C)C (stereo not drawn)	14.9% (inactive)
CCC(=O)N1CCC(C)(C(=O)Nc2cc(OC)c(OC)c(OC)c2)C1 (stereo not drawn)	4.71% (inactive)
COc1cc(NC(=O)Nc2ccc(C)cc2)cc([N+](=O)[O-])c1	-3.48% (inactive)
COc1cccc(-n2c(=S)sc3c(=O)n(-c4ccccc4OC)c(SCC4OCCO4)nc32)c1	-1.94% (inactive)
CCOc1ccccc1N1C(=O)CC(Sc2nccc(C)n2)C1=O (stereo not drawn)	20.7% (inactive)

Structure (SMILES)	inhibition
CC(Sc1ccc(S(=O)(=O)N2CCN(C)CC2)cn1)C(=O)NC1CCCC(C)C1C (stereo not drawn)	-9.12% (inactive)
CCCCOC(=O)CNc1nnc(SCC(=O)OCC)[nH]c1=O	38.4% (active)
Cc1c(C)c(C)c(S(=O)(=O)NCCc2ccccn2)c(C)c1C	-6.36% (inactive)
COCCNC(=O)Nc1ccc2nc(-c3ccco3)c(-c3ccco3)nc2c1	72.8% (active)
O=C1NCCn2nc3ccccc3c21	0.33% (inactive)
Fc1ccccc1CNC(=S)Nc1ccc(Cl)cc1	-18.2% (inactive)
COc1ccccc1CNC(=O)CCCn1c(=O)c2ccccc2n(CC(=O)NC2CCCC2)c1=O	12% (inactive)
CC(=O)NC(CC(=O)Nc1cccc(S(=O)(=O)N2CCCC2)c1)c1ccccc1 (stereo not drawn)	-16.4% (inactive)
Cc1cc2nc(C)n(CCCNC(=O)Nc3ccccc3)c2cc1C	4.6% (inactive)
CN1OC[C@@H]2CN(S(=O)(=O)c3cccc(C(F)(F)F)c3)[C@H](c3ccc(-c4cc5ccccc5o4)cc3)C[C@@H]21	-4.18% (inactive)
O=C(O)c1cscn1	-3.08% (inactive)
Cc1cccc(-n2c(N)c(C(=O)N3CCN(C)CC3)sc2=S)c1	3.33% (inactive)
Cc1ccc(NC(=S)Nc2ccc(F)cc2)cc1	37.8% (active)
Cc1cc(NC(=O)c2cc3ccccc3o2)no1	16% (inactive)
COC(=O)c1ccc(CNC(=O)c2ccc(S(=O)(=O)N3CCCCCC3)cc2)cc1	-6.55% (inactive)
CC(C)N(Cc1nnc(-c2ccccc2Br)o1)C(=O)c1cc(Cl)nc2ccccc12	-1.33% (inactive)
CN(C)CCCNC(=S)N1CCN(c2nc(-c3ccccc3)cs2)CC1	-128% (inactive)
COc1ccc(Cl)cc1-n1c(=S)sc2c(=O)n(-c3ccc(F)cc3)c(SCC(=O)O)nc21	43.8% (active)
O=C1[C@@H](c2ccccc2)[C@@H](c2ccccc2)N1c1cccnc1	-0.26% (inactive)
Cc1ccccc1NC(=O)CSC(=O)c1ccccc1	44.4% (active)
Cc1cccc(NC(=O)CSc2nnc(NC(=O)CN3CCOCC3)s2)c1	-8.76% (inactive)

Structure (SMILES)	inhibition
CCOC(=O)C1CCCCN1Cc1ccc(OC)c(OC)c1OC (stereo not drawn)	0.49% (inactive)
CCCCCC1CCC(c2nnc(SCC(C)=O)o2)CC1 (stereo not drawn)	-9.06% (inactive)
O=C(O)C1CCCN1c1nc(Cl)ccc1[N+](=O)[O-] (stereo not drawn)	51.9% (active)
COCCn1c(N)c(NCc2ccccc2)c(=O)[nH]c1=O	44.1% (active)
CC1(C)C2CC=C(/C=N/NC(=O)c3ccc(Cl)cc3)C1C2 (stereo not drawn)	10.7% (inactive)
C#CCOc1ccc(/C=C2/C(=O)ON=C2C)cc1OCC	26.6% (inactive)
COC(=O)c1ccccc1N=NNc1ccc([N+](=O)[O-])cc1	18.6% (inactive)
COc1ccc(N/N=C2/CCCCC2=O)cc1	44.5% (active)
O=C(NCCC1CCCCN1S(=O)(=O)c1ccccc1)C(=O)NCC1CCCO1 (stereo not drawn)	1.52% (inactive)
Cc1ccc(OCC(=O)Nc2ccccc2C(=O)NC2CC2)cc1C	8.8% (inactive)
O=C(c1ccc(F)cc1)n1c(=S)nc2ccccn21	39% (active)
Cc1cc(-c2csc(N)n2)c(C)n1-c1ccccc1	-12.2% (inactive)
COc1ccc(-c2nc(CS(=O)CC(=O)NCc3ccccn3)c(C)o2)cc1 (stereo not drawn)	61.9% (active)
Cc1n[nH]c(=O)c2c(NC(=O)CSc3ccccc3F)oc(C)c12	25.1% (inactive)
CCOc1cc(C(=S)N2CCOCC2)ccc1OS(=O)(=O)c1ccc(Br)cc1	8.34% (inactive)
O=C(CSc1nnnn1-c1ccccc1)NCc1ccco1	-13.1% (inactive)
CCC(=O)NNc1cc(=O)c2c(=O)n(C)c(=O)n(C)c2[nH]1	-6.2% (inactive)
COc1ccc(C(CNCC(=O)Nc2ccccc2F)N(C)C)cc1 (stereo not drawn)	4.22% (inactive)
CC1(C(=O)Nc2cccc3cccnc23)CCN1C(=O)CCC1CCCC1 (stereo not drawn)	-9.79% (inactive)
COc1ccccc1-c1cc2nc(NCc3cccc(Cl)c3)ccn2n1	10.3% (inactive)
COc1cccc(-n2c(=S)sc3c(=O)n(-c4ccccc4C)c(SCC(=O)O)nc32)c1	-10.4% (inactive)
